About 83,000 compounds went through this panel and 20% of them were active in at least one assay; those are over-represented in the sample as a whole.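 The endpoint reported here, percent growth, reads 100 for growth as untreated, 0 for no net growth and -100 for all cells dead.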 Active and inactive are the calls of the source. The calls were made as follows: active = growth percent below 10; inactive = the rest.
Key:
Assay in all cases: NCI-60 one-dose screen, 48 h (100 = growth as untreated, 0 = no growth, -100 = all killed)
Settings in all cases: 10 µM
COLO 205 colon = system: COLO 205 colon
RXF 393 renal = system: RXF 393 renal
SNB-75 CNS = system: SNB-75 CNS
SK-MEL-5 melanoma = system: SK-MEL-5 melanoma
OVCAR-4 ovarian = system: OVCAR-4 ovarian
SK-OV-3 ovarian = system: SK-OV-3 ovarian
IGROV1 ovarian = system: IGROV1 ovarian
NCI/ADR-RES ovarian = system: NCI/ADR-RES ovarian
T-47D breast = system: T-47D breast
MCF7 breast = system: MCF7 breast
HCT-116 colon = system: HCT-116 colon
HCC-2998 colon = system: HCC-2998 colon
KM12 colon = system: KM12 colon
SK-MEL-2 melanoma = system: SK-MEL-2 melanoma
SN12C renal = system: SN12C renal
CCRF-CEM leukemia = system: CCRF-CEM leukemia
UACC-62 melanoma = system: UACC-62 melanoma

Measured: growth

O=C(Nc1ccc(OCc2ccc(Cl)cc2)cc1)Nc1ccc(Cl)c(C(F)(F)F)c1
active: COLO 205 colon -80.6% | RXF 393 renal -21% | SK-MEL-5 melanoma -81.4% | SK-OV-3 ovarian -18.9% | NCI/ADR-RES ovarian 1.08% | T-47D breast 3.95% | MCF7 breast 1.78% | HCT-116 colon 3.96% | HCC-2998 colon 3.51%
inactive: SNB-75 CNS 28% | OVCAR-4 ovarian 13.8% | IGROV1 ovarian 47.6% | KM12 colon 10.2%

CCn1c(SCC(=O)Nc2ccc(-c3nc4ccccc4[nH]3)cc2)nc2ccccc2c1=O
active: COLO 205 colon -72.7% | RXF 393 renal -87.1% | SK-MEL-5 melanoma -51.2% | SK-MEL-2 melanoma -79.4% | SN12C renal -77.7% | OVCAR-4 ovarian -84.1% | NCI/ADR-RES ovarian -42.6% | T-47D breast -58.2% | MCF7 breast -71.7% | HCT-116 colon -81.4% | HCC-2998 colon -31.6% | KM12 colon -14.5%
inactive: CCRF-CEM leukemia 44.7%

COc1ccc(C2c3sc4ccc(C)cc4c3Oc3nc[nH]c(=O)c32)cc1 (stereo not drawn)
inactive: RXF 393 renal 85.7% | SK-MEL-5 melanoma 88.8% | CCRF-CEM leukemia 91.7% | OVCAR-4 ovarian 85.3% | SK-OV-3 ovarian 81.2% | NCI/ADR-RES ovarian 65.4% | T-47D breast 83.4% | MCF7 breast 69.6% | HCT-116 colon 90.2% | HCC-2998 colon 94% | KM12 colon 61.1%

O=C(Nc1ccc(OCC(=O)c2ccc(Cl)cc2)cc1)Nc1ccc(Cl)c(C(F)(F)F)c1
inactive: SNB-75 CNS 51.5% | SK-MEL-5 melanoma 53.8% | UACC-62 melanoma 18.1% | OVCAR-4 ovarian 38.1% | MCF7 breast 51.4% | HCT-116 colon 50.8% | HCC-2998 colon 33.4% | KM12 colon 14.9%
active: COLO 205 colon -49.4% | RXF 393 renal -60.8% | T-47D breast 6.1%

COc1ccc(C2c3sc4ccc(C)cc4c3Oc3nc(N)nc(N)c32)cc1 (stereo not drawn)
inactive: RXF 393 renal 64.8% | SK-MEL-5 melanoma 92.9% | SN12C renal 91.4% | CCRF-CEM leukemia 82.8% | OVCAR-4 ovarian 85.8% | SK-OV-3 ovarian 89.3% | NCI/ADR-RES ovarian 85.1% | T-47D breast 61.3% | MCF7 breast 53.8% | HCT-116 colon 86.9% | HCC-2998 colon 94% | KM12 colon 70.9%

CC1(C)CC(=O)C2=C(C1)N(Cc1ccc(C(=O)O)cc1)C1=C(C(=O)CC(C)(C)C1)C2c1ccc(Cl)cc1
inactive: RXF 393 renal 111% | SNB-75 CNS 94.5% | SK-MEL-5 melanoma 99.9% | SK-MEL-2 melanoma 97.6% | CCRF-CEM leukemia 102% | OVCAR-4 ovarian 99.5% | SK-OV-3 ovarian 101% | IGROV1 ovarian 107% | T-47D breast 91.9% | MCF7 breast 89.6% | HCT-116 colon 106% | HCC-2998 colon 101% | KM12 colon 108%

COc1ccc(C(=O)COc2ccc(NC(=O)Nc3ccccc3)cc2)cc1
inactive: COLO 205 colon 107% | RXF 393 renal 82.8% | SK-MEL-5 melanoma 94.3% | UACC-62 melanoma 80% | CCRF-CEM leukemia 91% | OVCAR-4 ovarian 87.2% | NCI/ADR-RES ovarian 86.4% | T-47D breast 65.6% | MCF7 breast 67.2% | HCT-116 colon 91% | HCC-2998 colon 105% | KM12 colon 91.6%

COc1cccc(C(=O)CSc2nc(-c3ccc(OCc4ccccc4)c(OC)c3)c(C#N)c(=O)[nH]2)c1
inactive: COLO 205 colon 115% | RXF 393 renal 93% | SK-MEL-5 melanoma 98.5% | SN12C renal 85.6% | CCRF-CEM leukemia 101% | OVCAR-4 ovarian 96.8% | SK-OV-3 ovarian 94.5% | IGROV1 ovarian 106% | NCI/ADR-RES ovarian 96.9% | T-47D breast 90.7% | MCF7 breast 91.3% | HCT-116 colon 99.6% | HCC-2998 colon 111% | KM12 colon 104%

Cc1ccc2sc3c(c2c1)Oc1nc[nH]c(=O)c1C3c1cccc(F)c1 (stereo not drawn)
inactive: COLO 205 colon 105% | RXF 393 renal 109% | SK-MEL-5 melanoma 96.4% | SN12C renal 89.5% | CCRF-CEM leukemia 107% | OVCAR-4 ovarian 91.7% | SK-OV-3 ovarian 93.5% | NCI/ADR-RES ovarian 100% | T-47D breast 83.9% | MCF7 breast 60.9% | HCT-116 colon 89.3% | HCC-2998 colon 118% | KM12 colon 100%

O=C(Nc1ccc(OCc2ccc(F)cc2)cc1)Nc1ccc(Cl)c(C(F)(F)F)c1
active: RXF 393 renal -24.3% | SK-MEL-5 melanoma -81.4% | SK-OV-3 ovarian -26.5% | NCI/ADR-RES ovarian 4.62% | T-47D breast 6.12% | MCF7 breast 3.2% | HCT-116 colon 4.96% | HCC-2998 colon 1.98%
inactive: OVCAR-4 ovarian 19% | IGROV1 ovarian 43.6% | KM12 colon 11.1%

O=C(CC(=O)Nc1ccc(Oc2ncnc3scc(Nc4n[nH]c(=S)s4)c23)cc1)Nc1ccc(Cl)cc1
inactive: COLO 205 colon 88.5% | RXF 393 renal 94.8% | SK-MEL-5 melanoma 89% | UACC-62 melanoma 53.6% | CCRF-CEM leukemia 58.1% | OVCAR-4 ovarian 90.2% | IGROV1 ovarian 62.2% | T-47D breast 55.1% | MCF7 breast 11.7% | HCT-116 colon 92.5% | HCC-2998 colon 99.8%

CC(C)(C)c1cc(/C=C2\S/C(=N/c3ncn[nH]3)NC2=O)cc(C(C)(C)C)c1O
active: RXF 393 renal -17.5% | SK-MEL-5 melanoma -25.2% | UACC-62 melanoma 1.85% | SK-MEL-2 melanoma -7.9% | NCI/ADR-RES ovarian 5.61% | MCF7 breast 8.22% | HCT-116 colon 7.92%
inactive: COLO 205 colon 12.4% | CCRF-CEM leukemia 11% | OVCAR-4 ovarian 33.8% | T-47D breast 10.3% | HCC-2998 colon 14.5% | KM12 colon 20.2%

O=C(CC(=O)Nc1ccc(Oc2ncnc3scc(Nc4n[nH]c(=S)s4)c23)cc1)Nc1ccc(Br)cc1
inactive: RXF 393 renal 129% | SK-MEL-5 melanoma 98% | UACC-62 melanoma 82.2% | SK-MEL-2 melanoma 98.8% | SN12C renal 106% | CCRF-CEM leukemia 75.9% | OVCAR-4 ovarian 106% | SK-OV-3 ovarian 98.4% | NCI/ADR-RES ovarian 103% | T-47D breast 86.3% | MCF7 breast 86.8% | HCT-116 colon 107% | HCC-2998 colon 112%

O=C(CSc1nc2ccccc2c(=O)n1-c1ccc(Cl)cc1)Nc1ccc(-c2nc3ccc([N+](=O)[O-])cc3[nH]2)cc1
inactive: SK-MEL-5 melanoma 65.3% | UACC-62 melanoma 36.9% | SK-MEL-2 melanoma 34.4% | SK-OV-3 ovarian 40.2% | NCI/ADR-RES ovarian 61.3% | MCF7 breast 20.9% | HCT-116 colon 19.1% | HCC-2998 colon 12.1% | KM12 colon 43%
active: RXF 393 renal -5.28% | OVCAR-4 ovarian -12.1% | T-47D breast 6.69%

Cc1cc(N=C2NC(=O)S/C2=C\c2ccc(F)cc2)n[nH]1
inactive: SK-MEL-5 melanoma 16.5% | SN12C renal 22.8% | OVCAR-4 ovarian 22.7% | IGROV1 ovarian 25.3% | T-47D breast 18.1% | HCC-2998 colon 22.4% | KM12 colon 28.2%
active: RXF 393 renal -37.4% | UACC-62 melanoma -19.6% | CCRF-CEM leukemia 9.4% | NCI/ADR-RES ovarian 9.56% | MCF7 breast 7.74% | HCT-116 colon -51.5%

Cn1cc(-c2nc(N)nnc2-c2c[nH]c3ccccc23)c2cc(Br)cnc21
active: RXF 393 renal 6.16% | SK-MEL-5 melanoma -81.3% | NCI/ADR-RES ovarian 3.11% | MCF7 breast 4.57% | HCT-116 colon 7.04% | HCC-2998 colon -35%
inactive: SN12C renal 17.7% | CCRF-CEM leukemia 20.5% | OVCAR-4 ovarian 32.1% | T-47D breast 65.2% | KM12 colon 13.1%

O=C1NC(=S)S/C1=C\c1cn(-c2ccccc2)nc1-c1ccc([N+](=O)[O-])cc1
inactive: COLO 205 colon 11.7% | SN12C renal 14.9% | CCRF-CEM leukemia 18.5% | OVCAR-4 ovarian 15% | HCC-2998 colon 22.4% | KM12 colon 24.4%
active: RXF 393 renal 3.42% | SK-MEL-5 melanoma -33.3% | SK-MEL-2 melanoma -29.2% | T-47D breast 6.73% | MCF7 breast 6.25% | HCT-116 colon 5%

O=C(Nc1ccc(Oc2ncnc3scc(Nc4n[nH]c(=S)s4)c23)cc1)C1(C(=O)Nc2cccc(C(F)(F)F)c2)CC1
inactive: RXF 393 renal 118% | SK-MEL-5 melanoma 95% | UACC-62 melanoma 86.5% | CCRF-CEM leukemia 111% | OVCAR-4 ovarian 108% | SK-OV-3 ovarian 93.7% | T-47D breast 86.7% | MCF7 breast 23.3% | HCT-116 colon 99.7% | HCC-2998 colon 107%

O=C(O)CCN1C(=O)/C(=C/C=C/c2ccc([N+](=O)[O-])o2)SC1=S
inactive: SNB-75 CNS 24.2%

O=C1NC2C=CC=CC2/C1=C1/SC(=S)N(C2CC(=O)N(c3ccc(Br)cc3)C2=O)C1=O (stereo not drawn)
inactive: RXF 393 renal 109% | SNB-75 CNS 101% | SK-MEL-5 melanoma 100% | UACC-62 melanoma 87.6% | SK-MEL-2 melanoma 107% | CCRF-CEM leukemia 53.9% | OVCAR-4 ovarian 93.1% | SK-OV-3 ovarian 99.1% | IGROV1 ovarian 100% | T-47D breast 82.9% | MCF7 breast 45.7% | HCT-116 colon 103% | HCC-2998 colon 99.3% | KM12 colon 81.4%

Cn1cc(-c2nnc(N)nc2-c2c[nH]c3ccccc23)c2cc(Br)cnc21
inactive: COLO 205 colon 32.4% | SNB-75 CNS 34% | UACC-62 melanoma 24.3% | SK-MEL-2 melanoma 46.2% | OVCAR-4 ovarian 46.5% | SK-OV-3 ovarian 60.6% | IGROV1 ovarian 35.6% | T-47D breast 29.4% | MCF7 breast 14% | HCT-116 colon 22.8% | KM12 colon 51.1%
active: RXF 393 renal -20.1% | SK-MEL-5 melanoma -72.8% | HCC-2998 colon -27%

Cc1ccc2c(c1)C(=O)/C(=C/c1ccc([N+](=O)[O-])cc1)S2
inactive: COLO 205 colon 103% | RXF 393 renal 109% | SK-MEL-5 melanoma 95.1% | SK-MEL-2 melanoma 101% | CCRF-CEM leukemia 109% | OVCAR-4 ovarian 83.4% | SK-OV-3 ovarian 87.4% | NCI/ADR-RES ovarian 95.3% | T-47D breast 86.3% | HCT-116 colon 14.3% | HCC-2998 colon 103% | KM12 colon 105%
active: MCF7 breast 3.81%

COc1cc(C2CC(c3ccc(Oc4ccc(Cl)cc4)cc3)=NN2c2nc(-c3ccc(Cl)cc3)c(C#N)c(N3CCOCC3)n2)cc(OC)c1OC (stereo not drawn)
inactive: COLO 205 colon 101% | RXF 393 renal 107% | SNB-75 CNS 78.3% | SK-MEL-5 melanoma 97.8% | UACC-62 melanoma 91.2% | CCRF-CEM leukemia 111% | OVCAR-4 ovarian 103% | IGROV1 ovarian 106% | T-47D breast 91.8% | MCF7 breast 84.6% | HCT-116 colon 106% | HCC-2998 colon 100% | KM12 colon 101%
